RORg inh: qHTS for inhibitors of ROR gamma transcriptional activity; Nuclear receptor ROR-gamma (Mus musculus), P51450; Drosophila S2 Gal4-RORgamma UAS-luciferase reporter, 20 h; Potency, µM (titrated, usually from 53.6 µM), for inactives: at the highest dose activity change, negative = inhibition, hits mostly inhibitors; actives 5.4% (n = 310,000); AID 2551, 2010; note: potency is the fitted concentration of half-maximal effect; nearly all actives have a fitted effect of over 60% in size
Target sequence (P51450 whole entry, looked up, the tested form may be a part): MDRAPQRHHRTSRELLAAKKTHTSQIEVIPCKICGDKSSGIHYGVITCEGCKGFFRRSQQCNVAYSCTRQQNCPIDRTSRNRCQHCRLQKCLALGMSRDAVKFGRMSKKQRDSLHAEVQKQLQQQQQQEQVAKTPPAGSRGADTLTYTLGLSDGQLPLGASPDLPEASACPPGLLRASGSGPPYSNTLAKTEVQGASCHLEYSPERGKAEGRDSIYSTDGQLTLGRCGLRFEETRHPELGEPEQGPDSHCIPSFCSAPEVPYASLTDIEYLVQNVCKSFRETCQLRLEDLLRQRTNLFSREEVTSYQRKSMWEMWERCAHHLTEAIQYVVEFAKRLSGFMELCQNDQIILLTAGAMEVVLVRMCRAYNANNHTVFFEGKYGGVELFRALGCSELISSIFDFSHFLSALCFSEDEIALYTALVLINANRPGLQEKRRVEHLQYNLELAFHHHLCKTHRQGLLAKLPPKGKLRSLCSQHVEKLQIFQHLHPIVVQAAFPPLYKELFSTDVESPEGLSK
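Read-out: Photinus luciferase luminescence; inhibitors lower reporter signal. Insect Schneider cells with Gal4-ROR gamma fusion under metallothionein promoter, UAS reporter; 700 uM final copper sulfate induction, 20 hr, ambient temperature.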
TDP1 cell noCPT: qHTS for Inhibitors of human tyrosyl-DNA phosphodiesterase 1 (TDP1): qHTS in cells in absence of CPT; DT40 Tdp1-/- hTDP1 cells, no CPT, ATP luminescence, 48 h; actives 15% (n = 420,000); Potency, µM (top dose mostly 46.2 µM), for inactives: at the highest dose activity change, negative = growth inhibition, hits mostly inhibitors; note: potency is the fitted concentration of half-maximal effect; nearly all actives have a fitted effect of over 55% in size
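Luminescent ATP content (CellTiter-Glo) served as the growth readout. Knockout chicken DT40 cells expressing human TDP1 were exposed to compounds without camptothecin for a minimum 48 hr at 37 °C.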
ELG1 DNA repair: qHTS screen for small molecules that inhibit ELG1-dependent DNA repair in human embryonic kidney (HEK293T) cells expressing luciferase-tagged ELG1. actives 2.3% (n = 330,000). AID 504467, 2011. HEK293T ELG1-luciferase reporter, luminescence, 16 h; DNA damage induced by 5-fluorouridine. Potency, µM (top dose mostly 46.1 µM), for the others: at the highest dose activity change, negative = inhibition, hits mostly inhibitors; note: potency is the fitted concentration of half-maximal effect; nearly all actives have a fitted effect of over 55% in size
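In this reporter screen, reduction of luminescence relative to DMSO vehicle indicated activity. Compounds and 5-fluorouridine were added together to 2,000 cells per well, incubated for 16 hr at 37 °C, then developed with ONE-Glo.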
DT40 TDP1 CPT: qHTS for Inhibitors of human tyrosyl-DNA phosphodiesterase 1 (TDP1): qHTS in cells in presence of CPT; Potency, µM (doses to about 46.2 µM), for inactives: at the highest dose activity change, negative = growth inhibition, most hits filed as inhibitors; AID 686979, 2013; chicken DT40 Tdp1-/-;hTDP1 cells + 20 nM CPT, ATP luminescence, 48 h; actives 12% (n = 420,000); note: potency is the fitted concentration of half-maximal effect; nearly all actives have a fitted effect of over 55% in size
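Chicken DT40 Tdp1-/- cells stably complemented with human TDP1 were seeded at 400 cells/well in medium containing 20 nM camptothecin, exposed to pin-transferred compounds, and grown at 37 °C for at least 48 hr. Viability was read as ATP luminescence.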
IL1B secr inh: qHTS for Inhibitors of Inflammasome Signaling: IL-1-beta AlphaLISA Primary Screen; THP-1 LPS/ATP IL-1B secretion, AlphaLISA, 16 h; active compounds read low; activity change, % at 57.5 µM; actives 4.7% (n = 360,000); AID 743279, 2014; in the data active = activity change below about -50%; inconclusive = mostly about -30% to -49%
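THP-1 cells pretreated 1 hr with compounds (up to 57.5 uM final), then stimulated with LPS (250 ng/mL final) plus ATP (1.25 mM final); secreted IL-1B measured by AlphaLISA after 16 hr, decreased signal indicating inhibition.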
Gal4-VP16 FLuc: VP16 counterscreen qHTS for inhibitors of ROR gamma transcriptional activity; Drosophila S2 Gal4-VP16 UAS-luciferase, luminescence, 20 h; AID 2546, 2010; Potency, µM (highest dose often 53.6 µM), without a hit: at the highest dose activity, negative = inhibition, actives largely listed as inhibitors; actives 3.5% (n = 310,000);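 note: Gal4-VP16 expression switched on by copper sulfate through the metallothionein promoter; potency is the fitted concentration of half-maximal effect; nearly all actives have a fitted effect of over 50% in size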
Numbers without * were called inactive; ? = inconclusive; nt = no result given; [ ] = remark or other dose. Shown are actives, neighbours in structure and some others; about 21% of the full set was active somewhere. Unless noted, calls come from the whole dose curve; as a rule, active = well fitted curve in the direction sought with a large enough effect; inconclusive = small, poorly fitted or top-dose-only effect, or another doubt; inactive = no such curve, though single readings can be large; an effect the other way counts as inactive or inconclusive. % is set by controls: 0 for no effect and ±100 for the full control effect.

SMILES | RORg inh | TDP1 cell noCPT | ELG1 DNA repair | DT40 TDP1 CPT | IL1B secr inh | Gal4-VP16 FLuc
CNC(=O)OCc1snc(-c2ccccc2)c1COC(=O)NC | nt | -7% | nt | 0% | 7 | nt
Cc1ccc(C)c(N2CCN(Cc3csc(C)c3C)CC2)c1 | nt | 15µM* | nt | ? | nt | nt
O=C(/C=C/c1ccc(-c2cccc([N+](=O)[O-])c2)o1)N1CCOCC1 | 22% | 18µM* | ? | 16µM* | -1 | 2%
CCCCC[C@H](C)N1C[C@H](COCc2ccccc2)Oc2cc(N3CCC[C@H]3COC)ccc2S1(=O)=O | nt | 18µM* | nt | ? | 0 | nt
COc1cc(NC(=O)N2c3ccccc3Sc3ccccc32)c(C(=O)O)cc1OC | -11% | -6% | 0% | -3% | 3 | -4%
O=C(NC(c1ccccc1)c1ccc2ccccc2n1)C1CCN(Cc2cccc(C(F)(F)F)c2)CC1 (stereo unspecified) | nt | 6.5µM* | nt | 7.3µM* | ? | nt
CCOC(=O)N/N=C1/C[C@@H](O)[C@@H](O)[C@@H]2[C@@H]3C(=O)N(C(C)(C)C)C(=O)[C@H]3CC[C@H]12 | -11%[10 µM] | nt | nt | nt | nt | -1%[10 µM]
O=C(C1COc2ccccc2O1)N(Cc1cccnc1)c1nc2ccc(Cl)cc2s1 (stereo unspecified) | nt | -10% | nt | -3% | nt | nt
Cc1cccc2c(N3CCCC3)nc(CNS(=O)(=O)c3ccccc3Cl)nc12 | nt | -29% | nt | -13%[9.04 µM] | nt | nt
CCOc1ccc(C(=O)NCC(=O)N2CCN(C/C=C/c3ccccc3)CC2)cc1OCC | nt | 16µM* | -8% | ? | 4 | nt
O=Cc1ccsc1B(O)O | -9% | -1% | nt | -3% | nt | 2%
O=C(NC1CCN(S(=O)(=O)c2ccc(F)cc2)CC1)c1ccc(F)cc1 | 1% | 5% | -9% | -1% | -54* | -15%
COc1ccccc1CCC(=O)OCC(=O)NC1CC1 | nt | -19% | -3% | 16% | 10 | nt
O=C(Nc1ccc2c(c1)OCCO2)c1c[nH]c(=O)n(-c2ccc(F)c(Cl)c2)c1=O | 37% | -1% | -4% | 4% | 1 | -4%
CCOC(=O)C1CCN(C(=O)c2ccc3c(=O)n4nc(Nc5ccccc5)sc4nc3c2)CC1 | nt | 15µM* | nt | 21µM* | -22 | nt
O=C(c1ccc(CN2CCc3ccccc3C2)cc1)N1CCCCC1 | 13% | ? | -13% | -28% | 8 | 2%
CCOc1ccc2[nH]c(=O)c(CN(CCc3ccccc3)C(=O)N3CCCC3)cc2c1 | 4% | ? | 18% | 13µM* | -2 | -5%
COC(=O)N/N=C/c1cccc(OCCSc2ccc(Cl)cc2)c1 | ? | ? | 0% | ? | -22 | -20%
COc1cc(C2c3[nH]c4ccccc4c3C[C@H]3C(=O)N(C4CC4)CC(=O)N23)ccc1OC(C)C (stereo partly specified) | 38% | -25% | ? | ? | ? | -3%
Cc1ccc(S(=O)(=O)N2CCN(C(=O)COC(=O)c3cncc(Br)c3)CC2)c(C)c1 | nt | -19% | -6% | -2% | 1 | nt
Cc1ccc(CS(=O)Cc2ccc(C(=O)N3CCN(c4cccc(C)c4C)CC3)o2)cc1 (stereo unspecified) | nt | 21µM* | nt | ? | -22 | nt
O=c1ccc(-c2ccccc2)nn1Cc1ccc(Cl)cc1 | nt | 16µM* | nt | ? | -27 | nt
Cc1c(NC(=O)c2ccccc2NC(=O)c2ccccc2)cccc1C(=O)O | -16% | 13% | 5% | 3% | -9 | -3%
CC(C)=CCCC(C)CN1CCC(N2CCC(C(=O)N3CCCC3)CC2)CC1 (stereo unspecified) | ? | 16µM* | -10% | ? | 0 | -17%
